Data on 27 molecules can be found in PubChem BioAssay (NCATS).

Inconclusive results are not listed. A call without a number means that no potency is given here. Activity calls are given as the source filed them. Calls come from the whole dose curve; as a rule, active = well fitted cell-killing curve with a large enough effect; inconclusive = small, poorly fitted or top-dose-only effect, or effect the other way; inactive = flat fitted curve, though single readings scatter.
Potency is the fitted concentration of half-maximal effect.

The test system of the first test is OV90. Nature of the test: Primary qHTS to identify gynecologic anti-cancer compounds using libraries of approved drugs and bioactive compounds (AID 1345084). Note: nearly all actives have a fitted effect of over 55% in size. As to conditions: Gynecologic cancer cell panel viability, ATPlite luminescence, 48 h; series mostly up to 57.5 µM. The procedure, abridged: (§1)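 Cells, 1,000 per well, plated 16 h, then exposed 48 h at 37 C to compounds. Viability by ATPlite luminescence after 15 min at room temperature.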
As for `CC1=C(/C=C/C(C)=C/C=C/C(C)=C/C(=O)Nc2ccc(O)cc2)C(C)(C)CCC1`, the Potency was 31.6 µM (active).

For the molecule `Cc1ccc(Nc2cc(-c3cccc(N4C(=O)c5ccccc5C4=O)c3)ncn2)cc1NS(C)(=O)=O`, the Potency entry is “inactive”.

Regarding `Cc1ccn(-c2ccc(-c3ncco3)cc2)c(=O)c1-c1ccc2nc(N)ncc2c1`, the Potency result was “inactive”.

For `CN(C)Cc1ccc(-c2nc3cccc4c3n2CCNC4=O)cc1`, the Potency entry is “inactive”.

For a further test, the system named is PA-1. The description is as above. As to conditions: Gynecologic cancer cell panel viability, ATPlite luminescence, 48 h; series mostly up to 57.5 µM. In a few lines: as §1
For orientation: ATP-based viability assays read luminescence as a measure of living cells.
As for `CC(C)(C)NC(=O)Nc1cccc(Nc2ncc(F)c(NC(C)(C)CO)n2)c1`, the Potency result is “inactive”.

As to `CC(C)OC(=O)C(C)(C)Oc1ccc(C(=O)c2ccc(Cl)cc2)cc1`, the Potency entry is “inactive”.

As for `COc1ncc(-c2ccc3nccc(-c4ccnnc4)c3c2)cc1NS(=O)(=O)c1ccc(F)cc1F`, the Potency was 0.355 µM (active).

Take `COc1cc2c(cc1OC)CN(CCc1ccc(NC(=O)c3cc(OC)c(OC)cc3NC(=O)c3cnc4ccccc4c3)cc1)CC2`: the Potency is 11.2 µM (active).

Consider `COc1cc(N2CCC(N3CCN(C)CC3)CC2)ccc1Nc1ncc(Cl)c(Nc2ccccc2S(=O)(=O)C(C)C)n1`, for which the Potency is 10 µM (active).

Consider `COc1cc(N2CCC(N3CCN(C)CC3)CC2)ccc1Nc1ncnc(Nc2ccccc2S(=O)(=O)C(C)C)n1`, for which the Potency was 7.94 µM (active).

For the molecule `COCCOC(=O)C1=C(C)NC2=C(C(=O)CC(c3ccccc3OC)C2)C1c1cccc(O)c1` (centres undefined), the Potency entry is “inactive”.

Turning to `NC(=O)c1cccc2[nH]c(-c3ccc([C@H]4CCCN4)cc3F)nc12`, the Potency is 12.6 µM (active).

Take `CC(=O)O[C@]1(C(C)=O)CC[C@H]2[C@@H]3C=C(Cl)C4=CC(=O)[C@@H]5C[C@@H]5[C@]4(C)[C@H]3CC[C@@]21C`: the Potency result was “inactive”.

`CC1=C(/C=C/C(C)=C/C=C/C(C)=C/C(=O)Nc2ccc(O)cc2)C(C)(C)CCC1`: the Potency is 4.47 µM (active).

Turning to `Cc1ccn(-c2ccc(-c3ncco3)cc2)c(=O)c1-c1ccc2nc(N)ncc2c1`, the Potency is 11.2 µM (active).

`NC(=O)c1ccc2nc(-c3ccc(Oc4ccc(Cl)cc4)cc3)[nH]c2c1`: the Potency is 15.8 µM (active).

Take `CC(=O)Nc1ccc([C@H](C)C(=O)Nc2ncc(C(C)C)s2)cc1`: the Potency was 22.4 µM (active).

Take `CN1C[C@H]2c3ccccc3Oc3ccc(Cl)cc3[C@@H]2C1`: the Potency result is “inactive”.

The next test concerns SKOV3. The test is described as above. Conditions: Gynecologic cancer cell panel viability, ATPlite luminescence, 48 h; series mostly up to 57.5 µM. In a few lines: as §1
Take `CN[C@@H](C)C(=O)N[C@H]1CN(C(=O)CC(C)C)CC[C@H]2CC[C@@H](C(=O)NC(c3ccccc3)c3ccccc3)N2C1=O`: the Potency was 7.94 µM (active).

Regarding `CC(C)(C)NC(=O)Nc1cccc(Nc2ncc(F)c(NC(C)(C)CO)n2)c1`, the Potency entry was “inactive”.

As for `CC(C)C(=O)Nc1ncc(-c2cc(C(F)F)nn2-c2c(Cl)cccc2Cl)s1`, the Potency entry was “inactive”.

For `CC(C)OC(=O)C(C)(C)Oc1ccc(C(=O)c2ccc(Cl)cc2)cc1`, the Potency entry was “inactive”.

`O=C(O)c1ccccc1C(=O)Nc1ccc(-c2ccccc2)cc1`: the Potency is 25.1 µM (active).

For the molecule `CC(=O)N(C)C1(c2ccccc2)CCN(CCC[C@]2(c3ccc(Cl)c(Cl)c3)CCCN(C(=O)c3ccccc3)C2)CC1`, the Potency is 22.4 µM (active).

`CC(=O)O[C@]1(C(C)=O)CC[C@H]2[C@@H]3C=C(Cl)C4=CC(=O)[C@@H]5C[C@@H]5[C@]4(C)[C@H]3CC[C@@]21C`: the Potency result is “inactive”.

`Cc1ccc(Nc2cc(-c3cccc(N4C(=O)c5ccccc5C4=O)c3)ncn2)cc1NS(C)(=O)=O`: the Potency result is “inactive”.

Take `CNC1CCC(N(Cc2cccc(-c3ccncc3)c2)C(=O)c2sc3c(F)ccc(F)c3c2Cl)CC1` (centres undefined): the Potency entry is “inactive”.

As for `Cc1ccn(-c2ccc(-c3ncco3)cc2)c(=O)c1-c1ccc2nc(N)ncc2c1`, the Potency is 3.55 µM (active).

`CN(C)Cc1ccc(-c2nc3cccc4c3n2CCNC4=O)cc1`: the Potency result is “inactive”.

Regarding `CC(=O)Nc1ccc([C@H](C)C(=O)Nc2ncc(C(C)C)s2)cc1`, the Potency entry is “inactive”.

In another test the test system is Tov-21-G. The test is described as above. As to conditions: Gynecologic cancer cell panel viability, ATPlite luminescence, 48 h; series mostly up to 57.5 µM. The procedure, abridged:
as §1
For the molecule `CN[C@@H](C)C(=O)N[C@H]1CN(C(=O)CC(C)C)CC[C@H]2CC[C@@H](C(=O)NC(c3ccccc3)c3ccccc3)N2C1=O`, the Potency is 5.62 µM (active).

As for `CC(C)(C)NC(=O)Nc1cccc(Nc2ncc(F)c(NC(C)(C)CO)n2)c1`, the Potency result is “inactive”.

Take `CC(C)OC(=O)C(C)(C)Oc1ccc(C(=O)c2ccc(Cl)cc2)cc1`: the Potency result is “inactive”.

As to `O=C(Nc1cccc(Br)c1)c1cccc(S(=O)(=O)N2CCCCCC2)c1`, the Potency entry was “inactive”.

For the molecule `COc1ncc(-c2ccc3nccc(-c4ccnnc4)c3c2)cc1NS(=O)(=O)c1ccc(F)cc1F`, the Potency is 12.6 µM (active).

With `CC(C)n1nc(-c2ccc3oc(N)nc3c2)c2c(N)ncnc21`, the Potency is 0.316 µM (active).

For `O=c1cc(CN2CCOCC2)occ1OCCCCCSc1ccnc2cc(C(F)(F)F)ccc12`, the Potency entry is “inactive”.

With `CCOc1ccc(Nc2nc(-c3c(C)nc4ccccn34)cs2)cc1`, the Potency is 0.316 µM (active).

In the case of `COc1cc(N2CCC(N3CCN(C)CC3)CC2)ccc1Nc1ncc(Cl)c(Nc2ccccc2S(=O)(=O)C(C)C)n1`, the Potency was 7.08 µM (active).

For the molecule `COc1cc(N2CCC(N3CCN(C)CC3)CC2)ccc1Nc1ncnc(Nc2ccccc2S(=O)(=O)C(C)C)n1`, the Potency is 12.6 µM (active).

As to `COCCOC(=O)C1=C(C)NC2=C(C(=O)CC(c3ccccc3OC)C2)C1c1cccc(O)c1` (centres undefined), the Potency entry was “inactive”.

`COCCOc1nc(-c2ccc(Cl)c(Cl)c2)n(-c2ccc(NC(=O)CCl)cc2)n1`: the Potency was 5.62 µM (active).

Consider `NC(=O)c1cccc2[nH]c(-c3ccc([C@H]4CCCN4)cc3F)nc12`, for which the Potency is 14.1 µM (active).

For `CC(=O)O[C@]1(C(C)=O)CC[C@H]2[C@@H]3C=C(Cl)C4=CC(=O)[C@@H]5C[C@@H]5[C@]4(C)[C@H]3CC[C@@]21C`, the Potency result was “inactive”.

Take `CC1=C(/C=C/C(C)=C/C=C/C(C)=C/C(=O)Nc2ccc(O)cc2)C(C)(C)CCC1`: the Potency was 20 µM (active).

As for `Cc1ccc(Nc2cc(-c3cccc(N4C(=O)c5ccccc5C4=O)c3)ncn2)cc1NS(C)(=O)=O`, the Potency result was “inactive”.

Turning to `Cc1cccc(Nc2nc(-c3ccncc3)cs2)c1`, the Potency entry was “inactive”.

For the molecule `Cc1ccn(-c2ccc(-c3ncco3)cc2)c(=O)c1-c1ccc2nc(N)ncc2c1`, the Potency is 11.2 µM (active).

In the case of `CN1C[C@H]2c3ccccc3Oc3ccc(Cl)cc3[C@@H]2C1`, the Potency entry was “inactive”.
